Screen size: about 300,000 compounds; about 3,600 (1.2%) were called active. The full list was thinned out, with actives kept by preference. Unmarked numbers belong to inactive results. Cut-off read from the data, not from the text of the source: active = activation above about 30% (passing the limit was not always enough); inconclusive = no clear call, values can overlap the other calls.

The experiment can be described thus: Wnt/beta-catenin pathway activators, primary screen, cell-based, plate reader, single point (AID 743398).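 Note: 0% = neutral control wells and 100% = positive control wells.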 The conditions noted are these: Wnt/beta-catenin reporter cell assay, activator, at 9.35 µM, stronger effect = higher value.
As for `C=CCNC(=O)/C=C/c1ccc(C(C)C)cc1`, the activation is 42.6% (active). Consider `Cn1c(SCc2c(F)cccc2Cl)nnc1-c1cnccn1`, for which the activation was 41.7% (active). `CC1CCN(C(=O)COC(=O)c2cc(=O)[nH]c3ccccc23)CC1`: the activation was -3.48%. Turning to `COc1ccc2nc(-c3ccccn3)ccc2c1`, the activation is 1.79%. The same measure for `COC(=O)[C@]12CCCCC=C1N(Cc1cccc3ccccc13)C(=O)[C@H](CC(=O)N1CCOCC1)C2`: 2.09%; for `CC(C)(C)C(=O)CSc1nc2ccccc2o1`: 52.3% (active).

Consider `Cc1cc(C)cc(NC(=O)CSc2ccccc2)c1`, for which the activation is -7.62%.

For the molecule `N#Cc1ccccc1NC(=O)c1ccc2c(c1)OCO2`, the activation was 3.38%. For `CCCCN1Cc2c(nc3cc(-c4ccccc4)[nH]n3c2=O)C1=O`, the activation is 0.267%. As for `CN(C(=O)CN1CCN(c2cc(-c3ccc(OCc4ccccc4)cc3)ncn2)CC1)c1ccccc1`, the activation was -1.53%. As for `Cc1nc2cc(NC(=O)CSc3nc4c(C)cccc4cc3C#N)ccc2s1`, the activation was -2.44%. Turning to `COc1cccc(CNc2nc3cc(-c4csc5ccccc45)sc3c(=O)n2C)c1`, the activation was -2.71%. With `Cc1ccc(C(O)c2ncc(-c3ccccc3F)[nH]2)cc1F` (configuration not stated), the activation was -2%. As for `O=C(COC(=O)c1ccccc1)c1ccc2c(c1)OCCO2`, the figure is -3.49%. With `O=S(=O)(Nc1ccc2nc(N3CCOCC3)sc2c1)c1ccccc1`, the activation is 29.3%. The same measure for `Cc1cc(/C=C2/SC(=O)N(CC(=O)N3CCCC3)C2=O)c(C)n1C`: -1.52%; for `CCn1c(C)cc(=O)cc1-c1ccc(Cl)cc1`: 2.88%. As for `Nc1ccc(N=Nc2ccccc2Cl)c(N)n1`, the figure is 37.3% (active); as for `Cc1cc(C)nc(N2CCC(C(=O)Nc3ccc4c(c3)OCCO4)CC2)n1`, -5.24%; as for `CCc1nc2c(OCCOc3ccccc3)cccn2c1N(C=O)Cc1ccc(OC)cc1`, -2.79%.

Consider `CC(C)Nc1ccc(-n2nc3ccccc3[n+]2[O-])cc1`, for which the activation was 40.2% (active). Consider `O=C(c1ccco1)N1CCN(C(=O)c2cc(-c3ccccc3F)no2)CC1`, for which the activation is 1.22%.

For `O=C(/C(=C/c1cccc(Cl)c1)c1nc2ccccc2[nH]1)c1ccccc1`, the activation was 27.7%. As for `Cn1c(S(=O)(=O)O)nc2ccccc21`, the activation is -1.9%. With `COc1cc2ccc(C(C)=O)c(O)c2cc1OC`, the activation was 10.2%.

On to `CN=c1scc(-c2cc(OC)ccc2OC)n1/N=C/c1c(C)[nH]c2ccccc12`, for which the activation is 68.5% (active).

Take `N#CC1=C(N)N(c2ccccc2)C2=C(C(=O)CCC2)C1c1ccccc1` (configuration not stated): the activation was -0.648%. In the case of `CN1C(=O)C2CC(O)C(SC3CC4C(=O)N(C)C(=O)C4CC3O)CC2C1=O` (configuration not stated), the activation is -1.16%. The same measure for `O=C(C(=O)N1CCC(c2ccccc2)CC1)c1ccccc1`: -2.25%; for `CCOC(=O)CNC(=O)N(C)[C@H]1C[C@H]2c3[nH]c4c(-c5ccc6c(c5)OCO6)cccc4c3CCN2C(=O)[C@H]1[C@H](C)O`: -4.82%. The same measure for `O=C(c1cc(COc2ccc(F)cc2F)on1)N1CCOCC1`: 12.4%; for `COCc1cc(=O)n2[nH]c(C)c(-c3ccccc3)c2n1`: 47.6% (active); for `COC(=O)Cc1[nH]n(-c2nc3ccccc3s2)c(=O)c1C(C)=Nc1ccc(OC)cc1`: -8.84%. The same measure for `O=C(c1cc(-c2ccc(O)cc2)on1)N1CCOCC1`: 19.9%; for `CN1C/C(=C/c2cccs2)C(=O)/C(=C\c2cccs2)C1`: 5.88%. Turning to `CC(C)(C)Cc1c(C2CCCCC2)nc2ccc(Br)cn12`, the activation was -1.26%. Turning to `Cc1ccc(-n2cc3ccc([N+](=O)[O-])cc3n2)cc1`, the activation was 44.6% (active).

On to `O=C(NCCCn1ccnc1)c1cc(-c2ccccc2)on1`, for which the activation is 113% (active).

For `O=C(Nc1ccc2c(c1)OCCO2)C1CCCC1`, the activation is -15.2%. As to `Cc1cc(CO)nn1-c1ccc([N+](=O)[O-])cc1`, the activation is 3.25%. As to `Cc1cccc2c1N(CC(=O)OC(C)C)C(=O)C2=O`, the activation was -1.39%. As for `O=C1Nc2ccccc2C1=NN=Cc1ccco1`, the activation is 0.126%.

On to `Cc1cc(C)cc(NC(=O)N(C)Cc2ccccc2)c1`, for which the activation is 46% (active). For the molecule `CCOC(=O)[C@]12CCCC=C1N(Cc1ccc(Cl)cc1Cl)C(=O)[C@H](CC(=O)N1CCCCC1)C2`, the activation is -0.046%. The same measure for `O=C(COc1ccc2oc3c(c2c1)CCCC3)Nc1ccccn1`: 39.6% (active); for `O=C(NCCCn1ccnc1)c1ccccc1F`: -0.169%; for `O=C(Nc1ccc(O)cc1)c1ccc(NC(=O)c2ccco2)cc1`: 9.09%. For `CN[C@H]1C[C@H]2c3[nH]c4c(-c5ccccc5)cccc4c3CCN2C(=O)[C@H]1[C@H](C)O`, the activation was -5.37%.

`O=[N+]([O-])c1ccc(C(S(=O)(=O)Cc2ccccc2)S(=O)(=O)Cc2ccccc2)cc1`: the activation is -5.67%. With `COc1ccc2nc(N3CCN(C(=O)c4ccc([N+](=O)[O-])o4)CC3)sc2c1`, the activation was 2.35%.

On to `COc1ccc(-c2[nH]ncc2CN(C)Cc2cc(C)[nH]n2)c(F)c1`, for which the activation was -0.792%.

For the molecule `O=C(NCC(=O)N(CC1CCCO1)C(C(=O)NC1CCCCC1)c1ccccc1)c1ccco1` (configuration not stated), the activation was -4.62%. For the molecule `O=C(COc1ccc([N+](=O)[O-])cc1)Nc1ccc(N2CCCC2)cc1`, the activation was -2.41%. `COc1cccc(-c2cc(NC(C)=O)c3ncc(-c4cccc(C(C)=O)c4)n3c2)c1`: the activation was -1.27%. As to `O=C(NCCc1c[nH]c2ccccc12)c1cc2ccccc2oc1=O`, the activation was 40.4% (active). Regarding `O=C1NC[C@H](Cc2ccc(O)cc2)N(C[C@@H]2CCCN2C[C@H](Cc2ccccc2)N2C[C@H](Cc3ccccc3)N(CC3CCCCC3)C(=O)C2=O)C1=O`, the activation is -2.18%.

As for `CC(C)C1CCN(C(=O)C2CCC(=O)N(C3CCCCCC3)C2)CC1` (configuration not stated), the activation was 0.269%. As for `CCn1nc(C(=O)OCC(=O)N2c3ccccc3CC2C)c2ccccc2c1=O` (configuration not stated), the figure is -0.818%; as for `CC(=O)Nc1ccc(-c2nc3ccccc3o2)cc1`, 62% (active). For the molecule `Cc1ccc(NC(=O)Nc2cccnc2)cc1`, the activation was 8.59%. `COCc1[nH]nc2c1C(c1ccccc1)N(c1ccccc1)C2=O` (configuration not stated): the activation was -1.18%.

Consider `O=C(c1ccccc1)N1N=C(c2ccccc2O)CC1c1ccc(Br)cc1` (configuration not stated), for which the activation is -1.76%. For `CC1CCCC(C)N1C(=O)COC(=O)c1ccccc1C(=O)c1ccccc1` (configuration not stated), the activation was -3.33%. The same measure for `Cc1ccc(S(=O)(=O)N2C[C@]3(O)C[C@@H]4C(=O)N(c5ccccc5)C(=O)[C@@H]4C[C@]3(OC(=O)NC3CC3)C2)cc1`: -1.31%.

As for `Cc1cccc(Nc2nc(-c3ccccc3)cs2)n1`, the activation is 19.7%. As for `O=C1Nc2ccccc2NC(c2ccc3c(c2)OCO3)=C1N(Cc1ccc(F)cc1)C(=O)c1ccco1`, the figure is -2.97%; as for `O=C(NC(=O)c1ccccc1)Nc1ccccc1O`, 40.2% (active); as for `Brc1ccc(C2CC(c3ccccc3)=Nc3ccccc3N2)cc1` (configuration not stated), 63.6% (active). Take `COc1ccc(CNC(=O)c2ccc(-c3cccnc3)c3ccoc23)cc1OC`: the activation is -3.07%. For `COc1ccc2c(c1)O/C(=C\c1ccccc1O)C2=O`, the activation was 39.8% (active). As to `COc1ccccc1-c1cc2nc(NCc3cccc(Cl)c3)ccn2n1`, the activation is -1.89%. The same measure for `CCOC(=O)[C@]12CCCC=C1N(Cc1cccc3ccccc13)C(=O)[C@H](CC(=O)NCC13CC4CC(CC(C4)C1)C3)C2`: -3.35%; for `COc1ccc(/C=N/Nc2ccccc2C(=O)O)cc1`: 42.5% (active); for `O=C(CSc1nc2cccc(F)c2c(=O)n1-c1ccccc1)Nc1ccc2c(c1)CCC2`: -0.606%.

For `COc1ccc(NC(=O)C2(C)Cc3c(-c4cccc(NC(C)=O)c4)ccnc3O2)cc1OC` (configuration not stated), the activation is -0.993%.

On to `O=c1[nH]c(-c2ccccc2)cn1C1CCN(Cc2ccc(-c3nc4ccc(F)cc4nc3-c3ccccc3)cc2)CC1`, for which the activation was 0.441%.

Turning to `COC(=O)C1=C(C)N(Cc2ccc(C(F)(F)F)cc2)C(=NCc2ccccc2)NC1c1ccccc1C(F)(F)F` (configuration not stated), the activation is -11.5%. As for `C=CCNC(=O)c1ccc2c3n(nc2c1)-c1ccc(C)cc1CO3`, the activation is 38.9% (active). Consider `C=CCNC(=O)c1ccc(C)c(Br)c1`, for which the activation was -0.707%. As for `CC(=O)Nc1cnc(-c2ccc(O)cc2C)cn1`, the activation was -0.836%. Take `CC(C)c1cc(C(=O)N(C)C2CCCN(Cc3ccccc3F)C2)n(C)n1` (configuration not stated): the activation is -4.84%. Take `N/C(=N\OC(=O)Cc1ccc([N+](=O)[O-])cc1)c1ccccn1`: the activation was 1.55%.

`Cc1cccc(OCC(=O)NCCCNC(=O)c2ccccn2)c1`: the activation was -0.523%. Turning to `COc1ccc(OCCCn2cccc2/C=C2/C(=N)N3OC(C)=CC3=NC2=O)cc1`, the activation is 21%. Consider `COc1ccc(Sc2ccc(NC(=O)c3cccc(Cl)c3)cc2C#N)cc1`, for which the activation was -0.516%.

Consider `O=C(/C=C/c1cnc2ccccc2n1)NC1CCCCCC1`, for which the activation was 49.2% (active). As for `CCC(c1nnnn1-c1ccc2c(c1)OCCO2)N1CCN(c2ccc(C(F)(F)F)cn2)CC1` (configuration not stated), the figure is 0.0485%; as for `COc1ccc(CN2CCC(C)(Oc3cccc(F)c3)C2)c2ccccc12` (configuration not stated), -4.58%. Regarding `Oc1c(CN2CCCC2)cc(COCc2ccccc2)c2cccnc12`, the activation was 2.52%. Take `Fc1cccc(Cc2c(-c3cccc(Cl)c3)nc3ccc(Br)cn23)c1`: the activation was 16.8%. As to `NC(c1ccccc1)c1csc(NC(=O)Nc2cccc(C(F)(F)F)c2)n1` (configuration not stated), the activation was -0.452%. The same measure for `OC[C@@H]1CN(Cc2ccc(-c3ccccc3)cc2)C[C@H](n2cnc3c(NC4CCCC4)ncnc32)O1`: -4.89%.

(Values after PubChem BioAssay AID743398 (Broad Institute, 2014).)
